Measured values as given in PubChem BioAssay AID485297 (National Center for Advancing Translational Sciences (NCATS), 2010).
About 9,100 (2.8%) of roughly 320,000 compounds were called active. Another 3% or so got no clear call; they are omitted. This is one part of a sample in which actives are shown more often than they occur. The call rests on the fitted dose curve; in most records, active means well fitted activation curve with a large enough effect; inconclusive means small, poorly fitted or top-dose-only effect; inactive means no such curve, though single readings can be large or run the other way.
Potency means the concentration at half of the fitted maximal effect.

Assay: qHTS Assay for Rab9 Promoter Activators; further: nearly all actives have a fitted effect of over 60% in size; on activation, negative = inhibition: % of control where 0% means no effect
Settings: Huh7 Rab9 promoter-luciferase reporter, luminescence, 24 h; series mostly up to 9.22 µM; activation, negative = inhibition: at the top concentration
Outline: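 Luminescence read-out: Huh7 cells stably expressing Rab9-luciferase, treated 24 h with compound at 37 °C, then lysed with luciferase reagent for 10 min at ambient before reading.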
With `COc1ccccc1P(=O)(c1ccccc1)c1ccccc1NC(C)=O` (centres undefined) the “activation, negative = inhibition” value was -1.37% (inactive).
With `N#Cc1ccc(OCC(=O)NC(=O)NC2CCS(=O)(=O)C2)cc1` (centres undefined) the “activation, negative = inhibition” value was -2.91% (inactive).
In the case of `O=C(/C=C(O)/C=C/c1ccc(O)cc1)/C=C/c1ccc(O)cc1`, the “activation, negative = inhibition” value is reported as -2.14% (inactive).
With `COc1ccc(OC)c(CN2CCN(C(=O)CNC(=O)c3cc(C)cc(C)c3)CC2)c1` the “activation, negative = inhibition” value was -0.729% (inactive).
In the case of `COc1ccccc1Nc1nnc(SC(C)C(=O)NC2CC2)s1` (centres undefined), the “activation, negative = inhibition” value is reported as -3.09% (inactive).
With `Cc1ccc(OS(=O)Nc2cccc3nccnc23)cc1` (centres undefined) the “activation, negative = inhibition” value was 7.91% (inactive).
For `Cn1c(N)c(C(=O)COC(=O)/C=C/c2cccc(C(F)(F)F)c2)c(=O)n(C)c1=O`, the “activation, negative = inhibition” value was -0.132% (inactive).
In the case of `CN(Cc1ccccn1)Cc1nc(-c2ccc(Cl)cc2)no1`, the “activation, negative = inhibition” value is reported as -0.951% (inactive).
With `CC(C)Cn1c(N)c(C(=O)COC(=O)C2CCCN2C(=O)c2cccs2)c(=O)n(C)c1=O` (centres undefined) the “activation, negative = inhibition” value was -0.406% (inactive).
In the case of `Cc1ccc(NC(=O)CN2CCC(C(N)=O)CC2)cc1[N+](=O)[O-]`, the “activation, negative = inhibition” value is reported as 18.2% (inactive).
For `COc1cccc(/C=C2\C=C(c3ccc(C)cc3)OC2=O)c1OC(C)=O`, the “activation, negative = inhibition” value was 1.65% (inactive).
For `COc1cc(OC)cc(-c2nc(=S)n3ccsc3n2)c1`, the “activation, negative = inhibition” value was 17.6% (inactive).
With `O=C(NCC1CCC(C(=O)O)CC1)OCc1ccccc1` (centres undefined) the “activation, negative = inhibition” value was -5.42% (inactive).
With `Cc1ccc(Cl)cc1NC(=O)c1ccccn1` the “activation, negative = inhibition” value was 12% (inactive).
For `CCOC(=O)N1CCN(C(=O)COC(=O)c2cccc(S(C)(=O)=O)c2)CC1`, the “activation, negative = inhibition” value was 0.715% (inactive).
For `CSc1ccccc1OCc1cc(C(=O)N(C)CCc2c(C)n[nH]c2C)no1`, the “activation, negative = inhibition” value was 20.2% (inactive).
For `O=C(COC(=O)c1ccccc1Br)Nc1nnc(-c2ccccc2)o1`, the “activation, negative = inhibition” value was 1.02% (inactive).
In the case of `CCOc1ccc(NC(=O)COC(=O)C2CCC(=O)N2)c([N+](=O)[O-])c1` (centres undefined), the “activation, negative = inhibition” value is reported as 6.59% (inactive).
In the case of `Cc1cccc(OCCC(=O)OCc2csc(CC(=O)Nc3ccccc3C)n2)c1`, the “activation, negative = inhibition” value is reported as -2.11% (inactive).
In the case of `CC(C)(C)C(=O)OCc1nc(-c2ccc(O)c(O)c2)cs1`, the “activation, negative = inhibition” value is reported as 9.03% (inactive).
For `COC(=O)c1ccc(C(=O)NC2CC(C)(C)Cc3c2cnn3-c2ccc(F)cc2)nc1` (centres undefined), the “activation, negative = inhibition” value was 0.0943% (inactive).
In the case of `C/C(=N\NC(=O)Cc1ccc(Cl)cc1)c1ccccn1`, the “activation, negative = inhibition” value is reported as -17% (inactive).
In the case of `O=c1c(-c2ccccc2)coc2cc(O)ccc12`, the Potency is reported as 2820 nM (active).
With `CC(=O)NC1C(Oc2ccc(C)cc2)OC2COC(c3ccco3)OC2C1O` (centres undefined) the “activation, negative = inhibition” value was -3.88% (inactive).
With `N#C/C(=C1/CCCN1)c1ccccn1` the “activation, negative = inhibition” value was -3.34% (inactive).
For `COc1ccc(-c2csc(-c3cccs3)n2)cc1OC`, the Potency was 1780 nM (active).
With `CC(=O)c1ccc(OCCCC(=O)Nc2ccc(C)c(S(=O)(=O)N3CCOCC3)c2)cc1` the “activation, negative = inhibition” value was -10.3% (inactive).
For `Clc1cccc(Cl)c1Cn1nnc(-c2cccs2)n1`, the Potency was 2820 nM (active).
With `COC(=O)c1cc2c(N)c(C(=O)c3ccc(Cl)cc3)sc2nc1C(OC)OC` the “activation, negative = inhibition” value was -6.44% (inactive).
In the case of `COc1ccccc1CNC(=O)CCCN1C(=O)NC2(CCCC2)C1=O`, the “activation, negative = inhibition” value is reported as -12.7% (inactive).
With `COc1ccc(C2=Nc3cc(C)ccc3OC2)cc1` the Potency was 562 nM (active).
For `CCCC(=O)N(CCN1CCOCC1)c1nc2ccc(OCC)cc2s1`, the “activation, negative = inhibition” value was 6.31% (inactive).
With `Cc1ccsc1C(=O)N/N=C/c1ccc([N+](=O)[O-])cc1` the Potency was 3550 nM (active).
In the case of `Cc1noc(C)c1C(=O)Nc1ccccn1`, the “activation, negative = inhibition” value is reported as -0.886% (inactive).
For `NC(=O)CSc1nnc(NC(=O)c2ccc3ccccc3c2)s1`, the Potency was 2820 nM (active).
With `CCN1C(=S)N[C@@H](c2cccc(C(F)(F)F)c2)C(C(=O)OC)=C1C` the “activation, negative = inhibition” value was -0.0689% (inactive).
With `CC1CCCC(C)N1C(=O)CSc1nnnn1C1CCCC1` (centres undefined) the “activation, negative = inhibition” value was 22.7% (inactive).
With `Cc1nnc(NC(=O)/C=C/c2ccco2)s1` the “activation, negative = inhibition” value was 29.5% (inactive).
For `COc1ccc(-c2csc(Cc3nc(O)cs3)n2)cc1`, the Potency was 1000 nM (active).
With `O=C(CCNS(=O)(=O)c1ccccc1C(F)(F)F)Nc1ccncc1` the “activation, negative = inhibition” value was -2.35% (inactive).
With `NC(=O)C1CCN(C(=O)c2ccc(F)c(S(=O)(=O)N3CCOCC3)c2)CC1` the “activation, negative = inhibition” value was 0.968% (inactive).
For `COc1ccccc1CNS(=O)(=O)c1cc(C(=O)NCc2ccccn2)c(Cl)cc1Cl`, the “activation, negative = inhibition” value was -2.2% (inactive).
For `Cc1nc([N+](=O)[O-])cn1CC(=O)Nc1ccc(Cl)cc1`, the “activation, negative = inhibition” value was 2.29% (inactive).
In the case of `CCCc1ccc(-c2csc(NC(=O)Cc3cccs3)n2)cc1`, the “activation, negative = inhibition” value is reported as -8.16% (inactive).
With `Cc1ccc(Nc2nc(-c3ccc(O)cc3O)cs2)nc1` the Potency was 1410 nM (active).
For `C[C@H](NC(=O)c1[nH]cnc1C(=O)Nc1nccs1)c1ccccc1`, the “activation, negative = inhibition” value was -3.31% (inactive).
In the case of `COc1ccc(OC)c(NC(=O)c2sc3nc(C)cc(C)c3c2N)c1`, the “activation, negative = inhibition” value is reported as 8.54% (inactive).
In the case of `CC(=O)Nc1ccc(NC(=O)C(NS(=O)(=O)c2ccc3c(c2)OCCO3)C(C)C)cc1` (centres undefined), the “activation, negative = inhibition” value is reported as -7.1% (inactive).
With `CO[C@H]1[C@@H]2C=CO[C@@H](O[C@H]3O[C@@H](CO)[C@H](O)[C@@H](O)[C@@H]3O)[C@@H]2[C@@]2(CO)O[C@@H]12` the “activation, negative = inhibition” value was -3.32% (inactive).
In the case of `Cn1nc(-c2ccccc2)c(-c2nc(-c3ccc(Cl)cc3)no2)c1Cl`, the “activation, negative = inhibition” value is reported as 2.72% (inactive).
With `CN(Cc1cccs1)C(=O)CN1C(=O)c2ccccc2S1(=O)=O` the “activation, negative = inhibition” value was 22.4% (inactive).
For `O=C(COC(=O)CNC(=O)C1CCCCC1)Nc1cccc(F)c1`, the “activation, negative = inhibition” value was 1.46% (inactive).
In the case of `C/C(=N\Nc1ncc(Cl)cc1Cl)c1cccs1`, the Potency is reported as 1260 nM (active).
For `C/C(=N\Nc1nc2ccccc2[nH]1)c1cccs1`, the Potency was 1000 nM (active).
For `O=C(/C=C\c1cn(-c2ccccc2)nc1-c1cccs1)N1CCOCC1`, the “activation, negative = inhibition” value was -2.01% (inactive).
For `Cc1ccc(N(CC(=O)NCC2CCCO2)C(=O)CNS(=O)(=O)c2ccc(Cl)cc2)cc1` (centres undefined), the “activation, negative = inhibition” value was 3.13% (inactive).
With `CCN(CC(=O)Nc1ccc(OC)cc1)C(=O)c1ccc(Cl)c(S(=O)(=O)N2CCCC2)c1` the “activation, negative = inhibition” value was -1.06% (inactive).
With `COc1ccc(N2C(=O)CC(Nc3ccc(F)cc3)C2=O)c([N+](=O)[O-])c1` (centres undefined) the “activation, negative = inhibition” value was 7.65% (inactive).
In the case of `Cc1nnc(NC(=O)c2ccc3nccnc3c2)s1`, the “activation, negative = inhibition” value is reported as 25% (inactive).
For `Cc1ccc(NC(=O)c2sccc2C)cc1[N+](=O)[O-]`, the Potency was 1780 nM (active).
With `C=CCN1C(=O)c2ccc(C(=O)N3CCC(C(=O)OCC)CC3)cc2C1=O` the “activation, negative = inhibition” value was -0.533% (inactive).
With `O=C(Cn1nnc(-c2ccccc2)n1)NC(=O)NC1CCCC1` the “activation, negative = inhibition” value was -3.17% (inactive).
With `CCc1cccc(C)c1NC(=O)COC(=O)CC1CCCC1` the “activation, negative = inhibition” value was 0.691% (inactive).
In the case of `COc1cccc(C(=O)OCC(=O)c2[nH]c(C)c(C(C)=O)c2C)c1`, the “activation, negative = inhibition” value is reported as -7.27% (inactive).
In the case of `Nc1c(C(=O)OCC(=O)Nc2ccc(OC(F)F)cc2)[nH]c(=O)[nH]c1=O`, the “activation, negative = inhibition” value is reported as 0.105% (inactive).
In the case of `CN(C)c1cc2c(Nc3ccc4c(cnn4Cc4ccccc4)c3)ncnc2cn1`, the “activation, negative = inhibition” value is reported as -30.6% [at 46.1 µM] (inactive).
In the case of `COc1ccc(C(=O)N/N=c2\oc3ccccc3cc2C(N)=O)cc1`, the “activation, negative = inhibition” value is reported as 11% (inactive).
For `Cc1ccc(/C=N/NC(=O)c2sccc2OCc2ccc(F)cc2)cc1`, the “activation, negative = inhibition” value was -11.5% (inactive).
With `O=C(COc1ccccc1Cl)N1N=C(c2cccs2)CC1c1ccco1` (centres undefined) the “activation, negative = inhibition” value was 0.112% (inactive).
